# Hits are enriched below; roughly 27% of the tested compounds scored in any of these assays.
# CYP2C9 act – human CYP2C9 activators, primary screen, biochemical, luminescence. Cytochrome P450 2C9 (Homo sapiens), P11712. recombinant CYP2C9, luciferin-H conversion; hits give high values; factor 1 = untreated enzyme, 0 = blocked. activation factor at 5 µM. 96,000 compounds, 1.4% hits. AID 1024, 2008;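 active = activation factor of 2 or more for CYP2C9 at a 5 µM dose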
# Target sequence (P11712 whole entry, looked up): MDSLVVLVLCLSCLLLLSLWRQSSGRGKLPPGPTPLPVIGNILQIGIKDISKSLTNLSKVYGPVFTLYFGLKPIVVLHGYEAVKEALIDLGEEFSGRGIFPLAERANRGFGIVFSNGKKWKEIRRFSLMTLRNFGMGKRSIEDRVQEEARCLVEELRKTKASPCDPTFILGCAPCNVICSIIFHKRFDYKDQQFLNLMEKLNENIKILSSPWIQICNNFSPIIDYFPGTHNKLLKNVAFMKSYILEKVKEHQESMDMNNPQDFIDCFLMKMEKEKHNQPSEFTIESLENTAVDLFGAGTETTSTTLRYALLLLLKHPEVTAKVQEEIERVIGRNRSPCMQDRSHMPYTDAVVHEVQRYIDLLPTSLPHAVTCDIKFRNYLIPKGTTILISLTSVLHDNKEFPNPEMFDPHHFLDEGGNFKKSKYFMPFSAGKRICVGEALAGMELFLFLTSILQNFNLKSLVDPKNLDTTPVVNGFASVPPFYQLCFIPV
# CYP2C19 inh – blockers of cytochrome P450 2C19 activity – biochemical, luminescence, ADME assay, primary screen. P33261. CYP2C19 Supersomes, luciferin-H EGE luminescence, 30 min. inhibition, % at 5 µM. 96,000 compounds, 21% hits. AID 778, 2007;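 active = CYP2C19 inhibition above a set limit at 5 µM in the primary screen, cut at about 50% in these data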
# CYP2C9 inh – blockers of cytochrome P450 2C9 activity – biochemical, luminescence, ADME assay, primary screen. P11712. CYP2C9 Supersomes, luciferin-H conversion. inhibition, % at 5 µM. 96,000 compounds, 20% hits. AID 777, 2007;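 active = blocking of liver enzyme CYP2C9 beyond about 50% at 5 µM, limit read from the data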
# Cav3 T inh – Cav3.2 calcium influx blockers – cell-based, Fluo-4 calcium fluorescence, FDSS, MLSMR library, primary screen; Cav3.2-expressing cells; hits give low values; B-score at 10 µM; 100,000 compounds, 4% hits;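 active = single-dose well whose peak fluorescence ratio is a statistical outlier from its plate by either plate-standardised score or position-corrected B-score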
# CYP2C19 activ – human CYP2C19 activators, primary screen, biochemical, luminescence; AID 1025, 2008; activation factor at 5 µM; 96,000 tested, under 10 active; Cytochrome P450 2C19 (Homo sapiens), P33261; recombinant CYP2C19, luciferin-H EGE luminescence; hits give high values; 0 = fully inhibited enzyme, 1 = untreated enzyme;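 active = activation factor of at least 2 at 5 µM in the primary screen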
# A number is an active result; – = inactive; · = no result given.
SMILES,CYP2C9 act,CYP2C19 inh,CYP2C9 inh,Cav3 T inh,CYP2C19 activ
O=C(CSc1ncn[nH]1)Nc1c(F)cc(F)cc1Br,–,–,–,·,–
O=C(CSc1nnc(-c2ccncc2)n1-c1ccc(F)cc1)NC(=O)NCc1ccco1,·,·,·,–,·
CC(C)Cn1cnc2c1c(=O)n(CC(=O)Nc1ccc3c(c1)OCO3)c(=O)n2Cc1ccccc1,–,–,–,–,–
COc1cccc(N2C(=O)CC(N3CCc4ccccc43)C2=O)c1 (configuration not stated),–,83,–,–,–
C=CCNc1ncnc2c1cnn2-c1cccc(C)c1,–,66,73,–,–
Cc1ccc(NC(=O)CSc2nnc(Cn3cnc4ccccc43)o2)c(C)c1,·,·,·,–,·
CCN(CC)c1ccc(C2C(C(=O)OCCOC)=C(C)NC3=C2C(=O)CCC3)cc1 (configuration not stated),–,–,–,–,–
COc1ccc(NC(=O)CN(c2cc(C)cc(C)c2)S(=O)(=O)c2c(C)noc2C)cc1,–,–,–,–,–
CCCSc1nc2sc3c(c2c(=O)[nH]1)CCN(Cc1ccccc1)C3,–,–,–,-5.9,–
COc1ccc(S(=O)(=O)N(C)CC(=O)Nc2ccccc2C(F)(F)F)cc1OC,–,76,–,–,–
CSc1nc(-c2ccccc2)nc(N2CCCC2)c1C(C)=O,–,–,–,–,–
CCOc1ccc(N=C(NC#N)SCC(=O)NC2CC2)cc1,–,–,–,–,–
COc1ccc(NC(=O)c2ccc(-n3cccn3)nc2)cc1,–,–,–,–,–
CCOC(=O)CC1=C(C(=O)OCC)C(c2ccc(OC)cc2OC)C(C#N)=C(N)O1 (configuration not stated),–,–,64,–,–
COC(=O)Cc1cc(OC)c(OC)cc1Cc1cc(OC)c(OC)cc1CC(=O)OC,–,87.5,–,–,–
O=c1nc(N2CCOCC2)ccn1-c1nc(-c2ccccc2)oc1-c1ccccc1,–,–,55,–,–
O=C(c1ccc2c(c1)OCCO2)C1CCN(C(=O)c2ccc(F)cc2)CC1,–,72.5,50.3,–,–
COc1ccc(OC)c(N(CC(=O)NCc2ccccn2)S(C)(=O)=O)c1,–,–,–,–,–
COc1ccc(Cl)cc1N1C(=O)CC(N2CCc3ccccc32)C1=O (configuration not stated),–,91,–,–,–
COc1ccc(NC(=O)c2ccc(COc3ccccc3Br)o2)cc1OC,–,–,73,–,–
CC(C)Nc1nc(NC(C)(C)C)nc(Oc2ccc(=O)n(-c3ccccc3)n2)n1,–,–,–,–,–
COc1ccc(CN/C(C)=C(/C#N)C(N)=O)cc1OC,–,–,–,–,–
CCc1cc2c(=O)n(Cc3ccco3)c(SCC(=O)N3CCCc4ccccc43)nc2s1,–,–,87,-5.3,–
CC(O)(CS(=O)(=O)Cc1ccccc1)C(=O)Nc1ccc(C(F)(F)F)cc1 (configuration not stated),–,–,–,–,–
COC(=O)c1ccc(Oc2cc(C)nc(NCc3ccccc3)n2)cc1,–,–,–,–,–
SMILES,CYP2C9 act,CYP2C19 inh,CYP2C9 inh,Cav3 T inh,CYP2C19 activ
COc1ccccc1NC(=O)c1oc2ccc(C)cc2c1C,2,–,–,–,–
CCCC(=O)NC(=S)Nc1ccc(NC(=O)c2cccs2)cc1,–,51.7,85.0,–,–
NC(=O)c1ccc(C(F)(F)F)n(Cc2ccccc2Cl)c1=O,–,69,–,–,–
O=S(=O)(c1cccc(S(=O)(=O)N2CCOCC2)c1)N1CCCCC1,–,–,–,–,–
CCNS(=O)(=O)c1ccc(NS(=O)(=O)c2cc(C)ccc2C)cc1,–,64,97,·,–
COc1cccc(N2CCN(Cc3nc(N)nc(N4CCCc5ccccc54)n3)CC2)c1,–,–,–,–,–
COC(=O)C(NS(C)(=O)=O)(c1c(C)[nH]c2ccccc12)C(F)(F)F (configuration not stated),–,64,–,·,–
CC(C)n1c(SCc2ccccc2F)nc2c1c(=O)n(C)c(=O)n2C,–,60,74,–,–
CCOC(=O)c1nnn(-c2nonc2N)c1CSc1ccccn1,–,–,56.1,–,–
COc1ccc(CC(=O)N2CCN(c3ccccn3)CC2)cc1OC,–,51.9,–,–,–
O=C(C1CC1)N1CCC(c2nc(-c3ccc(S(=O)(=O)N4CCCC4)cc3)no2)CC1,–,–,–,–,–
CCN(CC)c1ccc2cc(NC(=O)CCC(=O)O)c(=O)oc2c1,–,–,–,–,–
COc1ccc(OC)c(C(=O)N2CCC(C(=O)c3ccc(F)cc3)CC2)c1,·,·,·,–,·
COc1ccc(CNC(=O)c2ccc(C)o2)cc1,·,·,·,–,·
CCOC(=O)C1C(C)N=C2SCC(=O)N2C1c1cccc(Br)c1 (configuration not stated),–,85.3,85.0,–,–
CCN1C(=O)N(c2cccc3ccccc23)C(C)=CC1(C)C,–,–,–,-5.68,–
Cc1c(Cl)cnc(NC(=O)COC(=O)C(NC(=O)c2ccco2)C(C)C)c1Cl (configuration not stated),–,77,–,·,–
Cc1ccccc1-n1c(SCC(=O)N2CCN(c3ccccc3)CC2)nnc1-c1ccncc1,–,84,76,–,–
CCOC(=O)c1[nH]c(CSc2nnnn2-c2ccccc2C)c(C(=O)OCC)c1C,–,–,54.0,–,–
CC(C)(C)c1cc(CNC2CS(=O)(=O)C[C@@H]2O)cc(C(C)(C)C)c1O (some centres not stated),–,–,–,–,–
O=C(CNC(=O)c1cccc(Br)c1)NCCc1nc2ccccc2[nH]1,–,–,–,–,–
Cc1cccc(NC(=S)NNC(=O)c2ccc(Br)o2)c1,–,–,56.3,–,–
Cn1c(=O)[nH]c(=O)c2c1nc(N1CCCCC1)n2CCCSc1nc2ccccc2s1,·,·,·,–,·
Cc1cccc(-n2cccc2)c1C#N,–,–,–,–,–
CCN1C(=O)c2ccccc2S(=O)c2ccc(C(=O)NCCCN3CCCC3=O)cc21 (configuration not stated),–,–,–,–,–
CCC(CC)C(=O)Nc1c(C)n(C)n(-c2ccccc2)c1=O,–,–,51.2,–,–

# Compound activity (PubChem BioAssay)
